# Assay results published in PubChem BioAssay (EPA / NIEHS).
# Inconclusive results are not listed. Active and inactive are the calls of the source. How the source made its calls: active means hit-call score of the fitted dose curve at least 0.9, where 1 is the maximum; inconclusive means response in the unintended direction; inactive means score below 0.9.
# Experiment: TOX21_p53_BLA_p3_viability: Viability Assessment in the Tox21 HCT-116 p53 Agonism Beta-lactamase Assay, Phase 3 (AID 2283593);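 further: cells exposed to compound for 16 h before reading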
# Excerpt: TOX21_p53_BLA_p3 is a cell-based, single-readout assay that uses HCT116, a human intestinal cell line, […] in a 1536-well plate.TOX21_p53_BLA_p3_viability is an assay readout measuring cellular ATP content and detected with CellTiter-Glo Luciferase-coupled ATP quantitation.TOX21_p53_BLA_p3_viability used a type of viability reporter where loss-of-signal activity can be used to understand changes in the cell viability. Furthermore, this assay endpoint can be referred to as a secondary readout, because this assay has produced multiple assay endpoints where this one serves a viability function. To generalize the intended target to other relatable targets, this assay endpoint is annotated to the cell cycle intended target family, where the subfamily is cytotoxicity.
# Thawing Method: Place 14 mL of pre-warmed thaw medium into a 15 mL of conical tub. Remove the vial of cells to be thawed from liquid nitrogen and thaw rapidly by placing at 37C in a water bath with gentle agitation for 1-2 minutes. Decontaminate the vial by wiping with 70% ethanol before opening in a biological safety cabinet. Transfer the vial contents drop-wise into 14 mL of thaw medium in a sterile 15-mL conical tub. Centrifuge cells at 900 rpm for 4 minutes and resuspend in thaw medium. Transfer contents to the T75 tissue culture flask containing Thaw Medium and place flask in a humidified 37C/5% CO2 incubator. Switch to growth medium at first passage.Propagation Method: Aspirate medium, rinse once in DPBS, add 0.25% Trypsin/EDTA and swirl to coat the cell evenly. Add an equal volume of Growth Medium to inactivate Trypsin after 2-3 minutes incubation at 37C. Centrifuge cells at 900 rpm for 4 minutes and resuspend in growth medium. Cell should be passage or fed at least twice a week.Assay Protocol: Harvest cells from culture in growth medium and resuspend in assay medium. 2.2 Dispense 4000 cells/5 uL/well into 1536-well black/clear bottom plates using a Multidrop dispenser. After the cells were incubated at 37C for 5 hours, 23 nL of compounds dissolved in DMSO were transferred to the assay plate by a PinTool resulting in a 217-fold dilution. Incubate the plates for 16 hours at 37C, 5% CO2. Add 1 uL of 6X LiveBLAzer FRET B/G (CCF4-AM) Substrate Mixture to each well using a BioRAPTR dispenser and incubate the plates at room temperature for 2 hours. Measure fluorescence intensity at 460 and 530 nm emission and 405 nm excitation by an Envision detector. Data is expressed as the ratio of 460nm/530nm emissions. Add 4 uL of Cell-titer Glo to each well using BioRAPTR and incubate the plates at room temperature for […]. For cell viability readout that measures cytotoxicity, 4 ul/well of CellTiter-Glo reagent was added into the assay plates using a Flying Reagent Dispenser. After 30 min incubation at room temperature, the luminescence intensity in the plates was measured using a ViewLux plate reader.
row,SMILES,outcome
1,CCCCCCCCCCCCCCO,inactive
2,CCCCC(CC)C(=O)OCCOCCOCCOC(=O)C(CC)CCCC (configuration not stated),inactive
3,O=C(N[C@H](CO)[C@H](O)c1ccc([N+](=O)[O-])cc1)C(Cl)Cl,inactive
4,S=P(N1CC1)(N1CC1)N1CC1,inactive
5,c1ccc(C(O[C@@H]2CCCN(CCc3ccc4c(c3)OCO4)C2)c2ccccc2)cc1,inactive
6,CCCCCCCCCCCCCCCCOS(=O)(=O)O,inactive
7,CCCCCCCC/C=C\CCCCCCCC(=O)OC[C@@H](O)[C@H]1OC[C@H](O)[C@H]1O,inactive
8,C=CN1CCCC1=O,inactive
9,c1ccc2cc3ccccc3cc2c1,inactive
10,CC(C)c1nnc2ccc(-c3ocnc3-c3cc(F)ccc3F)cn12,inactive
11,CCCCOC(=O)c1ccccc1,inactive
12,OCc1c[nH]c2ccccc12,inactive
13,CCc1cccc(CC)c1N,inactive
14,OC(CCl)CCl,inactive
15,OCCOCCOCCO,inactive
16,OC(Cn1cncn1)(Cn1cncn1)c1ccc(F)cc1F,inactive
17,O=C1CN(N=Cc2ccc([N+](=O)[O-])o2)C(=O)N1,inactive
18,CCn1nc(C)c2c1C(=O)NCC(c1ccc(O)cc1)=N2,inactive
19,NNC(=O)c1ccncc1,inactive
20,c1ccc2ncccc2c1,inactive
21,NC(=O)NN=Cc1ccc([N+](=O)[O-])o1,inactive
22,C[C@]12C=CC(=O)C=C1CC[C@H]1[C@@H]3C[C@@H](O)[C@](O)(C(=O)CO)[C@@]3(C)C[C@H](O)[C@@]12F,inactive
23,CCCc1ccccc1,inactive
24,CCOC(N)=O,inactive
25,CCc1ccc(O)c(C(C)(C)C)c1,inactive
26,CC(=O)c1ccccc1,inactive
27,Cc1cccc(O)c1C,inactive
